Screening results from PubChem BioAssay.
Hits are enriched below; roughly 12% of the tested compounds scored in any of these assays.
Pf growth 48h: Primary qHTS for delayed death inhibitors of the malarial parasite plastid, 48 hour incubation; AID 504832, 2011; hit rate 5.9% among 310,000; P. falciparum luciferase growth in erythrocytes, 48 h; Potency, µM (top dose mostly 28.7 µM), for inactives: at the top dose activity change, negative = inhibition, usual class: inhibitors; also: % is scaled to controls: 0 for no effect and ±100 for the full control effect
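Cell-based growth assay: transgenic P. falciparum expressing firefly luciferase, cultured in red cells within RPMI 1640 containing 0.5% w/v Albumax, 24 mM bicarbonate and gentamycin. A drop in luciferase activity indicates inhibition.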
AMA1 RON2 block: qHTS for Inhibitors of AMA1-RON; Towards Development of Antimalarial Drug Lead: Primary Screen; hit rate 0.2% among 360,000; AID 720542, 2013; Plasmodium falciparum AMA1 (3D7) - RON2 peptide interaction; Potency, µM (titrated, usually from 58.2 µM), for inactives: top-dose activity change, negative = inhibition, usual class: inhibitors; AlphaScreen AMA1-biotinylated RON2 peptide binding;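 also: 0% = vehicle wells and -100% = peptide control; nearly all actives have a fitted effect of over 45% in size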
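AMA1 (3D7) with his tag at 25 nM final met compounds first, then biotinylated RON2 peptide at 25 nM; detection used donor plus acceptor beads, 10 µg/mL apiece, read by AlphaScreen after 30 min at room temperature.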
SARS PLP yeast: qHTS of Yeast-based Assay for SARS-CoV PLP. hit rate 0.19% among 330,000. S. cerevisiae expressing SARS-CoV PLpro, growth rescue. AID 485353, 2010. Potency, µM (titrated, usually from 32.9 µM), for inactives: top-dose activity, positive = growth rescue, actives largely listed as activators; calls by dose curve; also: 0% is about no effect; nearly all actives have a fitted effect of over 55% in size
NS1 function inh: qHTS Assay for Inhibitors of Influenza NS1 Protein Function. Potency, µM (top dose mostly 46.1 µM), for inactives: at the top dose activity, positive = more growth. hit rate 0.4% among 270,000; calls by dose curve; also: actives are rising curves; nearly all actives have a fitted effect of over 50% in size
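In this qHTS, NS1 from influenza A is expressed in budding yeast, where it slows growth. Cells are switched from glucose to 2% galactose medium (pH 6.0, -URA), treated with compound, and growth recovery is read at OD600.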
HCV inhibitor: qHTS Assay for Inhibitors of Hepatitis C Virus (HCV). Huh7.5.1 HCVcc-Cre infection, luciferase reporter, 44 h. Potency, µM (highest dose often 41.8 µM), inactives show at the highest dose activity change, negative = inhibition, most hits filed as inhibitors. hit rate 3.4% among 340,000. AID 651820, 2012; also: % is scaled to controls: 0 for no effect and ±100 for the full control effect
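Reporter virus HCVcc-Cre (~0.5 moi) infects cells exposed to compound; seeding density 1,000 cells/well with 4 h settling beforehand. Luminescence, 15 sec read, taken 44 h post-infection following a 15 min RT substrate incubation.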
Pf growth 96h: Primary qHTS for delayed death inhibitors of the malarial parasite plastid, 96 hour incubation | P. falciparum luciferase reporter growth, 96 h | hit rate 6.9% among 320,000 | AID 504834, 2011 | Potency, µM (highest dose often 28.7 µM), without a hit: at the top dose activity change, negative = inhibition, usual class: inhibitors; also: % is scaled to controls: 0 for no effect and ±100 for the full control effect
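Plates of compound plus infected erythrocytes (2% hematocrit, 0.05% parasitemia final) incubate 96 hours, 37 C, 5% CO2. Detection reagent added; reduced luminescence from the parasites' luciferase reporter flags inhibition.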
* marks the source's active call; other numbers are inactive results; ? = inconclusive; · = no result given; [ ] = another dose, or the depositor's remark. Unless noted, calls follow the shape of the dose curve; as a rule, active = well fitted curve in the direction sought with a large enough effect; inconclusive = small, poorly fitted or top-dose-only effect, or another doubt; inactive = no such curve, though single readings can be large; an effect the other way counts as inactive or inconclusive. Potency is read from the fitted curve at half-maximal effect.

SMILES | Pf growth 48h | AMA1 RON2 block | SARS PLP yeast | NS1 function inh | HCV inhibitor | Pf growth 96h
C[C@]12CCC3c4ccc(OCC(=O)O)cc4CCC3C1CCC2=O (stereo partly specified) | ? | -3% | 12% | -2% | 13% | ?
COc1ccc2[nH]c3c(NCCC4=CCCCC4)ncnc3c2c1 | 3% | ? | 1% | · | 2.8µM* | 3.7µM*
COc1ccc(CNCc2ccc(C(F)(F)F)cc2)cc1OC | 14% | -27% | 4% | -6% | ? | ?
Cc1ccc(SC(C)C(=O)NCC(C)C)cc1 (stereo unspecified) | 15µM* | 1% | -2% | 0% | 11% | -7%
CCCN(CCC)c1nc2ccccc2n2c(C)nnc12 | 0% | -16% | 0% | -30% | 3.2µM* | -22%[5.75 µM]
COc1ccccc1N=C1SC(C(=O)Nc2ccc(F)cc2)CC(=O)N1C (stereo unspecified) | 10µM* | -8% | 4% | -32% | 9% | ?
COc1ccc(C(CNC(=O)Cc2ccccc2)N2CCCCC2)cc1 (stereo unspecified) | -10% | 6% | 1% | 2% | 15% | 2%
Cc1cc(NC(=O)CSc2nc3c([nH]c4ccccc43)c(=O)n2-c2ccccc2F)no1 | 13µM* | -1% | 5% | -33% | ? | 13µM*
O=C(N/C(=C\c1cn(-c2ccccc2)nc1-c1ccc(Cl)cc1)C(=O)N1CCOCC1)c1ccccc1 | 8% | · | -3% | -5% | 1% | 11%
COc1ccc(-c2csc(NC(=O)c3ccoc3C)n2)cc1 | 56% | -21% | -1% | · | 11µM* | 18%
COc1ccc(Cn2nnnc2C(c2cccs2)N2CCN(c3ccc([N+](=O)[O-])cc3)CC2)cc1 (stereo unspecified) | 10µM* | -1% | 2% | 3% | -17% | ?
O=C(CNc1cc(S(=O)(=O)N2CCOCC2)ccc1NCC1CCCO1)Nc1cccc(F)c1 (stereo unspecified) | -18% | -25% | 1% | -18% | 10% | -24%
COCC(=O)N1CCC(n2nccc2NC(=O)c2ccccc2OC)CC1 | ? | 8% | 5% | 24% | -1% | -17%
Cc1cc(C)c(NS(=O)(=O)c2ccccc2)c(C)n1 | · | 7% | · | · | · | ·
Cc1ccc(S(=O)(=O)N(c2cccc(C(F)(F)F)c2)C2C=CS(=O)(=O)C2)cc1 (stereo unspecified) | · | 0% | 5% | 7% | 10µM* | 17µM*
CCOC(=O)C1(C)CCN1C(=O)c1ccco1 (stereo unspecified) | · | 9% | · | · | · | ·
CCOc1ccc(C(C)NC(=O)c2ccccc2OCc2c(C)noc2C)cc1OCC (stereo unspecified) | ? | -2% | -2% | 1% | · | 6.6µM*
Cn1c(=NC(=O)CCl)sc2ccccc21 | ? | -2% | -7% | -55% | 2µM* | 5.2µM*
O=C(NCc1ccncc1)c1cccc(S(=O)(=O)Nc2ccc(F)cc2)c1 | 23% | -8% | -2% | · | ? | -18%
CCN(CC(=O)N1CCN(C)CC1)S(=O)(=O)c1ccc(Cl)cc1 | -14% | -1% | 8% | -4% | -5% | 9.3µM*
O=C(NCC(c1cccs1)N1CCOCC1)c1cn(-c2ccccc2)nc1-c1ccc(F)cc1 (stereo unspecified) | ? | 0% | -3% | · | ? | ?
CC1(C(=O)NS(=O)(=O)c2ccc(Cl)s2)CCN1C(=O)c1ccc(C2CCCCC2)cc1 (stereo unspecified) | · | -5% | · | · | · | ·
CC(C)CN1CCN(CC#Cc2ccccc2)CC1CCO (stereo unspecified) | 28% | -2% | 1% | -1% | -5% | 12µM*
COc1cc(/C=C(\C#N)C(=O)NC2CCCCC2)ccc1OCc1ccc(C(=O)O)cc1 | 6.6µM* | -5% | 0% | 7% | 5% | -9%
CN(C(=O)Nc1ccccc1)C1CCS(=O)(=O)C1 (stereo unspecified) | -6% | 12% | -21% | 9% | 11% | 2.3µM*
CCC(C)NC(=O)C1CCN(S(=O)(=O)c2ccc(Br)s2)CC1 (stereo unspecified) | ? | -10% | -5% | -3% | -8% | 10µM*
Cc1c(CCC(=O)NCCCn2ccnc2)c(=O)oc2c(C)c3occ(C(C)(C)C)c3cc12 | ? | 24% | -1% | -14% | ? | 9.3µM*
